# Source: PubChem
# A selection: hits, their analogues and other compounds. The true share with any hit is near 0.81%.
# Bcl-B Bim block = inhibitors of Bim-Bcl-B interaction, human; Q9HD36; bead-based flow cytometry, Bim peptide-Bcl-B binding; inhibition, % at 10 µM; hit rate 0.073% among 190,000; AID 951;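 further: 0% = tracer peptide without compound and 100% = reference inhibitor peptide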
# Target sequence (Q9HD36 whole entry, looked up): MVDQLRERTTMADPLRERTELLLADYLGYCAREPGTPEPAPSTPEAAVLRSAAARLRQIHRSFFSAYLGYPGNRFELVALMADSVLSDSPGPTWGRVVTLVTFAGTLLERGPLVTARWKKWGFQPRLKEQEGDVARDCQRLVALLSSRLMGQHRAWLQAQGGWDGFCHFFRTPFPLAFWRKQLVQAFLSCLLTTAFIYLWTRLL
# Bim-Bcl-XL = disrupts Bim peptide binding to human Bcl-XL; Q07817; bead flow cytometry, fluorescence; inhibition, % at 10 µM; hit rate 0.04% among 190,000
# Bcl-xL primary = inhibitors of human Bcl-xL; Q07817; GST-Bcl-xL / FITC-Bim BH3 peptide fluorescence polarization; hit rate 0.7% among 320,000; inhibition, % at 10.9 µM; AID 2129;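 active means inhibition above the mean of all tested compounds plus 3 SD, cutoff set per campaign, cut at about 30% in these data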;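 further: 0% = DMSO wells and 100% = unlabeled Bim-BH3 peptide competitor; inhibitors lower millipolarization by displacing the labeled peptide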
# Bcl-W Bim block = disrupts Bim peptide binding to human Bcl-W | hit rate 0.02% among 190,000 | Q92843 | bead-based flow cytometry | inhibition, % at 10 µM;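 further: 0% = bound tracer without compound and 100% = peptide blocker; higher means less fluorescent Bim peptide bound to Bcl-W beads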
# Target sequence (Q92843 whole entry, looked up): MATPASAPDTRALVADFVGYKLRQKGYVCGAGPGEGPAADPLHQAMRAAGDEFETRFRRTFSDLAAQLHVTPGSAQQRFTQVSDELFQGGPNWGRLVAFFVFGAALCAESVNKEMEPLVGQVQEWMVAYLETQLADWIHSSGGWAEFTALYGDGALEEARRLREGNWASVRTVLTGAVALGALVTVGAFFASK
# Bfl-1 Bim block = disrupts Bim binding to human Bfl-1 | Q16548 | Bead-based flow cytometry, Bim-Bfl-1 binding inhibition | inhibition, % at 10 µM | hit rate 0.12% among 190,000;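 further: 0% = wells without compound plus tracer and 100% = blocker peptide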
# Target sequence (Q16548 whole entry, looked up): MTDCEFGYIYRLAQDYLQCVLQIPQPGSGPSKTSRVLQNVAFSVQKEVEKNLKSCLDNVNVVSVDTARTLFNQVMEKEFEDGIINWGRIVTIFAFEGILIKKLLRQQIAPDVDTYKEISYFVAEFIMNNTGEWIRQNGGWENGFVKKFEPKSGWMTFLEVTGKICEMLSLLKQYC
# Bcl-2 Bim block = disrupts Bim peptide binding to human Bcl-2; inhibition, % at 10 µM; P10415; hit rate 0.06% among 190,000; Bead-based flow cytometry, Bim peptide-Bcl-2 binding; AID 950; in the data active means inhibition above about 40%;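 further: 0% = no compound wells with probe peptide and 100% = reference peptide inhibitor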
# * marks the source's active call; other numbers are inactive results; / = no result shown; + = active, no number; ! = not active in a repeat. Unless noted, no stated cut-off is given here; in the data, active means inhibition above about 40%.
SMILES,Bcl-B Bim block,Bim-Bcl-XL,Bcl-xL primary,Bcl-W Bim block,Bfl-1 Bim block,Bcl-2 Bim block
CCN(CC)c1ccc2c(-c3ccc(S(=O)(=O)O)cc3S(=O)(=O)[O-])c3ccc(=[N+](CC)CC)cc-3oc2c1,/,/,+,/,/,/
CCOC(=O)c1cc(-c2ccc(/C=C3/C(=O)NC(=O)C(C#N)=C3C)o2)ccc1Cl,1,-1,85*,1,7,2
Cc1ccc[n+](CC(=O)Nc2ccc([N+](=O)[O-])cc2)c1,/,/,1,/,/,/
CN(C)c1ccc2nc3c(=O)[nH]c(=O)nc-3n(CC(O)C(O)C(O)CO)c2c1 (configuration not stated),/,/,190*,/,/,/
COc1nnc(-c2ccc(C)c(S(=O)(=O)NCCO)c2)c2ccccc12,-2,0,39*,1,-10,-10
O=C(c1ccco1)N1CCN(C2=NS(=O)(=O)c3ccccc32)CC1,-9,-19,0,-3,-12,-9
O=C(CN1CCN(S(=O)(=O)c2cccs2)CC1)NCC1CCCCC1,/,/,-1,/,/,/
OCCNc1c2ccccc2nc2c(F)c(F)c(F)c(F)c12,-10,-8,30*,-7,-6,-2
CC1Sc2ccc(S(=O)(=O)CCC(=O)NCc3cccs3)cc2NC1=O (configuration not stated),/,/,-2,/,/,/
O=C1NC(=S)S/C1=C\c1ccc(SCc2ccccc2)o1,-2,-5,-5,-3,-5,0
COCCN(C(=O)COC(=O)C1(C)CC1(Cl)Cl)c1c(N)n(Cc2ccccc2)c(=O)[nH]c1=O (configuration not stated),/,/,-3,/,/,/
Cc1ccc(/C=C2\Oc3c(ccc(O)c3CN3CCN(CCO)CC3)C2=O)cc1,-1,-2,48*,1,-3,2
Cc1n[nH]c(C)c1S(=O)(=O)N1CCN(S(=O)(=O)c2ccccc2C#N)CC1,/,/,1,/,/,/
CC(Sc1nc(N2CCOCC2)c2c(c1C#N)CC(C)(C)OC2)C(=O)O (configuration not stated),/,/,31*,/,/,/
NC(=O)c1c(N)sc2c1CCC2,-33,-2,/,0,8,-1
CCNc1ccccc1CP(=O)(c1ccccc1)c1ccccc1O (configuration not stated),/,/,+,/,/,/
Cc1cc(C)nc(/N=C(\N)N(Cc2ccccc2)Cc2ccccc2)n1,0,-1,2,1,1,-3
CCOC(=O)c1cc2c(=O)n3ccccc3nc2n(Cc2ccco2)c1=NC(=O)c1ccc(OC)cc1OC,0,0,49*,1,8,0
CCCOc1cc(N(CC)CC)ccc1/C=C(/C#N)c1nc2ccc(C)cc2[nH]1,-11,-10,-48,-2,-13,-12
O=C1/C(=C/c2ccco2)Oc2c1ccc(O)c2CN1CCCCC1,-12,2,79*,8,27,7
COc1ccc(NC(=O)Nc2ccc(F)cc2)cn1,/,/,20,/,/,/
Cc1ccc(OCc2nnc(NC(=O)c3ccco3)s2)cc1,-6,0,-1,5,-10,-10
Cc1ccc(NC(=O)Nc2ccc(F)cc2)cc1Cl,0,-2,5,1,0,-3
CCOc1ccc(NC(=O)CCNC(=O)Cn2cnc3ccccc3c2=O)cc1,/,/,-1,/,/,/
C=CCN1CN(S(=O)(=O)c2cccc(Cl)c2)c2nc3ccccc3nc21,/,/,34*,/,/,/
SMILES,Bcl-B Bim block,Bim-Bcl-XL,Bcl-xL primary,Bcl-W Bim block,Bfl-1 Bim block,Bcl-2 Bim block
O=C(CC1C(=O)NCCN1Cc1ccccn1)NCCc1ccccc1F (configuration not stated),/,/,30*,/,/,/
CC1(C)CC(=O)C2=C(C1)Nc1cc(Cl)ccc1S2,/,/,34*,/,/,/
CC(=O)c1cnc(N(C)C)s1,3,0,9,2,3,7
COc1ccc(OC)c(C2C3CN(C(C)C)CC=C3C(C#N)=C(N)C2(C#N)C#N)c1 (configuration not stated),-1,-3,87*,-4,-4,-1
CCN(CC)C(=O)C1c2ccccc2Oc2ccccc21,/,/,195*,/,/,/
Cc1ccnc(NS(=O)(=O)c2ccc(NC(=O)c3ccc([N+](=O)[O-])s3)cc2)n1,1,0,0,0,-4,2
O=C(COC(=O)c1ccccc1O)Nc1ncc(Cl)cc1Cl,-1,-1,36*,0,-3,-1
CN1CCc2c(sc(/N=C/c3ccco3)c2C(N)=O)C1,-3,-5,46*,-2,0,1
Nc1cccc(C(=O)OCC(=O)Nc2cccc3c2C(=O)c2ccccc2C3=O)c1,-3,-7,98*,-3,0,-1
NC(=S)Nc1cccc2cc3ccccc3cc12,-5,1,57*,4,25,15
CSc1c(C#N)c(N)nc2sc(C(=O)c3ccccc3)c(N)c12,/,/,51*,/,/,/
COc1ccc(C2C(C(=O)/C=C/c3ccco3)=C(O)C(=O)N2CCN2CCOCC2)cc1 (configuration not stated),-4,3,23,9,6,8
C[C@H](O)[C@H](O)[C@H]1CNc2nc(N)[nH]c(=O)c2N1,/,/,33*,/,/,/
CN1CCN(c2cc(N3CCN(C(=O)c4ccco4)CC3)c3c4c(onc24)-c2ccccc2C3=O)CC1,/,/,37*,/,/,/
COc1ccc2ccccc2c1C(O)c1nccn1C (configuration not stated),-11,-7,173*,-1,-15,-7
N=C1/C(=C\c2coc3ccccc3c2=O)C(=O)N=C2SC=CN12,/,/,55*,/,/,/
CC(=O)N1c2ccccc2C(=O)C1N1CCCCC1 (configuration not stated),-3,-5,65*,-3,0,-3
COc1cccc(C2c3[nH]c4ccccc4c3C[C@H]3C(=O)N(CCCO)CC(=O)N23)c1OC (some centres not stated),/,/,1,/,/,/
CC(=O)OCC(=O)Nc1c(C)cc(C)cc1C,-3,0,3,0,-9,0
CC(C)CN(C(=O)COc1ccc(C(C)(C)C)cc1)C1CCS(=O)(=O)C1 (configuration not stated),/,/,-1,/,/,/
O=c1c2ccccc2nc2n1CC/C2=C/N1CCN(c2cccc(C(F)(F)F)c2)CC1,-1,-4,50*,-2,-2,-3
CC[n+]1c(/C=C/N(C)c2ccccc2)oc2ccc(Cl)cc21,12,24,7,18,25,23
N#Cc1c(OCC(=O)c2ccccc2)nc2c(c1-c1ccco1)CCc1ccccc1-2,-2,0,34*,1,8,10
O=c1[nH]c(Nc2ccccc2)cc2ccccc12,0,-1,54*,1,-1,-4
COc1cccc(N2C(=O)[C@H]3C(C(=O)c4cnccn4)=NN[C@H]3C2=O)c1,/,/,37*,/,/,/
SMILES,Bcl-B Bim block,Bim-Bcl-XL,Bcl-xL primary,Bcl-W Bim block,Bfl-1 Bim block,Bcl-2 Bim block
N#C/C(=C\c1ccccc1Br)C(=O)NC1CC1,/,/,9,/,/,/
Cc1cc(C)n2nc(CCCO)nc2n1,-1,1,2,1,-3,-2
Cc1ccc2[nH]c3c(c2c1)CN(C(=O)CN1CCN(C(=O)c2ccco2)CC1)CC3,/,/,48*,/,/,/
O=C(COc1ccc(Cl)cc1Cl)Nc1ccccc1F,/,/,4,/,/,/
N#Cc1c(-c2ccco2)cc(-c2ccc(F)cc2)nc1N,0,0,-6,1,11,2
Cn1c(C(O)C(O)c2ccccc2)nc2ccccc21 (configuration not stated),-8,-4,-1,-2,-9,-2
